{"source": "PubChem BioAssay AID463173", "about": "(ICCB-Longwood Screening Facility, Harvard Medical School, 2010)", "note": "About 4,300 (8.3%) of roughly 52,000 compounds were called active. What follows is part of a selection rich in actives, with near analogues and random picks from the rest. Unmarked numbers belong to inactive results. No stated cut-off is given here; in the data, active means survival mostly below about 52% (no sharp cut-off); inactive means mostly above about 56%."}
{"system": "DeltatarO mutant", "experiment": "S. aureus survival, RN4220 and DeltatarO strains – OD600, teichoic acid synthesis inhibitors, primary screen (AID 463173)", "conditions": "S. aureus RN4220 wild type/DeltatarO growth, OD600, 18 h, stronger effect = lower value, screened at 18.75 µg/mL (by protocol)"}
{"compound": "Cc1ccc(N2C(=O)C3CN4CCCN4C3C2=O)cc1", "note": "(centres undefined)", "survival": "78%"}
{"compound": "Cc1cccc(-c2noc(CN(C3CCCCC3)S(=O)(=O)c3ccc(F)cc3)n2)c1", "survival": "71%"}
{"compound": "Cc1cccc(C)c1NC(=O)Cn1nnc(S(=O)(=O)c2ccccc2)c1N", "survival": "91%"}
{"compound": "Cc1cc(-c2ccc(C)c(S(=O)(=O)NCCc3ccccc3)c2)on1", "survival": "80%"}
{"compound": "CCN(c1cccc(C)c1)S(=O)(=O)c1nnc(NC(=O)c2ccccc2Cl)s1", "survival": "17% (active)"}
{"compound": "O=S(=O)(Nc1ccc2oc3c(c2c1)CCCC3)c1cc(Cl)ccc1Cl", "survival": "33% (active)"}
{"compound": "CCOC(=O)c1ccc(NS(=O)(=O)c2ccc3c(c2)n(C)c(=O)n3C)cc1", "survival": "96%"}
{"compound": "COc1ccccc1NC(=O)CSc1nnc(NC(=O)Nc2ccc(C)cc2)s1", "survival": "58%"}
{"compound": "Cc1ccc(S(=O)(=O)c2nc(-c3cccc(C)c3)oc2N2CCN(c3ccccc3)CC2)cc1", "survival": "114%"}
{"compound": "O=C(Nc1ccccn1)NC12CC3CC(CC(C3)C1)C2", "survival": "106%"}
{"compound": "CNC(=O)C1CCC(Cn2c(=O)c3sccc3n(CC(=O)Nc3ccc(C)c(C)c3)c2=O)CC1", "note": "(centres undefined)", "survival": "70%"}
{"compound": "Cc1ccc(C)c(NC(=O)c2ccc3c(c2)CCN3S(C)(=O)=O)c1", "survival": "105%"}
{"compound": "Cc1cc(=O)n2c(C(=O)Nc3ccc(F)c(Cl)c3)c(C(=O)Nc3cccc(C)c3C)sc2n1", "survival": "65%"}
{"compound": "CCOc1ccc(Nc2ncnc3onc(-c4ccc(Cl)cc4)c23)cc1", "survival": "38% (active)"}
{"compound": "CC(C)c1ccc(Nc2c(-c3ccccc3O)nc3cnccn23)cc1", "survival": "55%"}
{"compound": "CCN(CCCNC(=O)c1cc2c(=O)n(CC)c3ccccc3c2s1)Cc1ccccc1", "survival": "101%"}
{"compound": "COc1ccc(OC)c(NC(=O)Nc2c(C)n(C)n(-c3ccccc3)c2=O)c1", "survival": "88%"}
{"compound": "COc1ccccc1NC(=O)CSc1nc2nccnc2c(=O)n1CCc1c[nH]c2ccccc12", "survival": "38% (active)"}
{"compound": "Cc1ccc2cc(CN(CCN(C)C)C(=O)NC3CCCCC3)c(=O)[nH]c2c1", "survival": "101%"}
{"compound": "COCCN1Cc2cccc(C(=O)Nc3ccc(Cl)cc3Cl)c2C1=O", "survival": "59%"}
{"compound": "Cc1ccc(-n2ncc(C(=O)NCCN3CCc4ccccc4C3)c2C2CCN(C(=O)OC(C)(C)C)CC2)c(C)c1", "survival": "64%"}
{"compound": "COc1cc(OC)cc(C(=O)Nc2ccc(-c3nc4cc(C(C)C)ccc4o3)cc2)c1", "survival": "45% (active)"}
{"compound": "Cc1ccc(Cc2c(C)nc3c(-c4ccccc4)c(C)[nH]n3c2=O)cc1", "survival": "0% (active)"}
{"compound": "Cc1ccc(Cn2cc(CCC(=O)NC3CCC(C)CC3)c3ccccc32)cc1", "note": "(centres undefined)", "survival": "74%"}
